PubChem BioAssay AID1508600 (Functional Genomics Laboratory (NCATS/FGL), 2020)
Hit rate of the full screen: of about 53,000 sequences, about 3,700 (7%) were called active. The full list was thinned out, with actives kept by preference. Unmarked numbers belong to inactive results.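 The calls were made as follows: active = gene knockdowns whose robust z-score for IL-1 alpha signal is at least 2 or at most -2, so actives lie on both sides; inactive = the rest.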

Assay: Components of the Cytosolic LPS Sensing Pathway: Gene Identification via Genome-wide siRNA Screen;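 also: robust z of the log signal after scaling to non-targeting control siRNA wells of the plate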
Conditions: RAW264.7 macrophages, IL-1a HTRF, actives lie on both sides, screened at 100 nM (by protocol), cells primed 5 h with Pam3CSK4 first
Procedure, shortened: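 RAW264.7; siRNA 100 nM final, RNAiMAX, 48h 37 degrees C; Pam3CSK4 5 h; LipidA + TransIT-TKO 24 h; IL-1a HTRF; CellTiter-Glo viability; robust z vs negative-control median.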

Row | Sequence | z-score
1 | AUGGAAAAAGUGCACAAUCTT against Olfr1061 | 2.34 (active)
2 | GGCAUCUGAGUGAUAUAAATT against Dcps | 0.109
3 | GGAUACAUGUGGUGCCAAUTT against Banf1 | -0.529
4 | GGAUCCCAUUAGAAAGAAATT against Cbx2 | 0.316
5 | GGUGCUUCACAGAAUGUGUTT against Olfr784 | -1.8
6 | GGGCCUGGAUUACUUACACTT against Srpk1 | 4.83 (active)
7 | GCAUAAGGACCCUUUGUCATT against Rasl10b | -1.27
8 | GGACACAUGGAAGAGGAUUTT against Rnf139 | 0.513
9 | GGAAUUCGAUGCAUUUGUATT against Il18rap | -0.34
10 | GGCUCUUGCUUUAGUAUUCTT against Ly9 | 0.99
11 | GCUAGAAUUCAUGUUUCGUTT against Dgkg | 0.487
12 | GGCUUGAACACAAGAAAGCTT against Golim4 | -0.778
13 | GGCCCACAAGGCUGUUUUGTT against Zfp131 | 0.459
14 | GGCUACAUGAGCUGGAGAATT against Insr | 2.71 (active)
15 | GGCCUGAACUUUUUAUUGATT against Olfr533 | -2.19 (active)
16 | CCAAUCUUAGUCAUCCAUUTT against Foxo6 | -2.27 (active)
17 | GGUUCAAGGCAACACUGUGTT against Ankrd13d | -1.54
18 | CGACCACACAGGGAUAUACTT against Sectm1a | -0.169
19 | GGCAUGAUUAUUGUGUUUGTT against Abcb11 | 0.41
20 | CGAAACUGGUCUUUAUACUTT against Tigd4 | -1.27
21 | GCUUGUCUCACACAGCUCUTT against Olfr401 | -3.11 (active)
22 | GGGAUCAAUGCUUAAUACATT against Zfp2 | 1.1
23 | GGAGCCUUUAAUCUCAUUATT against Wbp1 | -0.463

Row | Sequence | z-score
24 | GGCUACAAGUUGGUAAUCUTT against Pnkp | 3.36 (active)
25 | GGUAUAGCUACCAUUUUUCTT against Ggct | -1.05
26 | GCAACUGAGAGAUGUCAUCTT against Gbp6 | -0.806
27 | GGUAGAGAUCAUCAAUGCATT against Ggt5 | 0.0858
28 | GCCUCACUCAGCAAAAGGATT against Ttc9c | -2.09 (active)
29 | GGGACAACCUGGAUGACAUTT against Coq6 | -0.0644
30 | GGACAGGUGAAGAUAAGUATT against Mug2 | -0.704
31 | GAGACAUCCUCUUCACCAUTT against Olfr495 | -1.25
32 | GGUUAUUUUGGCUAUAAGATT against Traf3 | -4 (active)
33 | GGAGGAAAUGAUGAUUUUCTT against Kbtbd2 | 0.283
34 | GGAGAAGAUGAUUAAGACCTT against Anp32b | 0.51
35 | CCAUGACACUCAUUCCCAGTT against Tbc1d7 | -2.64 (active)
36 | CCAUUGUCACUCCUAGUGUTT against Olfr1361 | 1.03
37 | GCUUCUUACAGUUUGCCCATT against Vmn1r65 | -0.859
38 | GGAAUCAAACUGGAUUGAUTT against Pi4k2b | 2.01 (active)
39 | GCUGAGAGUAUCCUUAUUCTT against Fhdc1 | 0.374
40 | GCAGCAUCCAACUUCCGCUTT against Ffar2 | 3.35 (active)
41 | GGAAUACAAAGAUAGCUUCTT against Atrn | 0.786
42 | CCACCCACUAAACCUAAAUTT against Pcolce | 0.136
43 | GGGAAGCCUUACUUAUUGGTT against Vmn1r53 | 1.25
44 | CCUGAAUUACAGGGACCAGTT against Znrd1 | 3.49 (active)
45 | GCUAUGUAACACACCGCUGTT against Ticam1 | -1.24
46 | GGUGGAGGUCUGGUUUAAGTT against Gsc | -0.4

Row | Sequence | z-score
47 | GGUGACUGGUAAAUGCCAGTT against Olfr1502 | -0.428
48 | GCUAACAAGCUAGCAUUUATT against Ltv1 | -1.17
49 | CCCACAGUACAUUCUAAAATT against Arsb | 0.776
50 | GCAAAACACACUGAUGGUGTT against Stx16 | 0.835
51 | GGAAUUUGGUGCAGUGUCCTT against Utp15 | -1.39
52 | GCAACGUGUCUUUUCAAACTT against P2ry10b | -0.223
53 | GGACCAUCUCUGAUGAACCTT against Fhdc1 | 0.439
54 | CCACAUGAUCCUAACUUUGTT against Pqbp1 | -0.157
55 | GGAGAAAUUCUAUGGUAUUTT against 5031434C07Rik | 2.18 (active)
56 | GCCUAUCGAAAAGUCUUGGTT against Adcyap1 | 0.875
57 | GGAAGAGAAGAAGGAACUUTT against Ada | -1.51
58 | GGAGACAUAUGAGACUCUGTT against Fcer1g | 0.156
59 | GGUAUCUACCAGUACGAGATT against Izumo4 | -1.59
60 | GCCAGAAAAGUACCACCAGTT against Slc35f4 | -1.15
61 | GGUUGUGAUGUGGUGGUCATT against Mdh2 | 1.3
62 | CGUGACCAUCAGGCUAAAGTT against Ecrg4 | 3.42 (active)
63 | GGAGGCUGCAAUAGAGGAGTT against Defa20 | 1.23
64 | CCAUUCUUGCCUUUGUGCUTT against Cep55 | -1.63
65 | GGAUCCAUGCUGUCAGUGGTT against Sftpa1 | 2.17 (active)
66 | GGUCAAUUAUGAAGAGUUUTT against Calm3 | 3.04 (active)
67 | CCAUUGACACCUUAAAUAUTT against Cnot3 | 0.131
68 | GGCCUUGAAAGCCAUUGGUTT against Kmo | -0.728
69 | GCAGCAGUUGGCUAAAACATT against Bbof1 | -1.14
